Results taken from ChEMBL document CHEMBL2218924, “A broad activity screen in support of a chemogenomic map for kinase signalling research and drug discovery” (Biochem J, 2013).

Key:
[1] = target: Calcium/calmodulin-dependent protein kinase type 1 (Homo sapiens) (UniProt Q14012); details: at 1 µM
[2] = target: Calcium/calmodulin-dependent protein kinase type 1 (Homo sapiens) (UniProt Q14012); details: at 10 µM
[3] = target: Calcium/calmodulin-dependent protein kinase type II subunit beta (Homo sapiens) (UniProt Q13554); details: at 1 µM
[4] = target: Calcium/calmodulin-dependent protein kinase type II subunit beta (Homo sapiens) (UniProt Q13554); details: at 10 µM
[5] = target: Calcium/calmodulin-dependent protein kinase type II subunit gamma (Homo sapiens) (UniProt Q13555); details: at 1 µM
[6] = target: Calcium/calmodulin-dependent protein kinase type II subunit gamma (Homo sapiens) (UniProt Q13555); details: at 10 µM
[7] = target: Calcium/calmodulin-dependent protein kinase type II subunit delta (Homo sapiens) (UniProt Q13557); details: at 1 µM
[8] = target: Calcium/calmodulin-dependent protein kinase type II subunit delta (Homo sapiens) (UniProt Q13557); details: at 10 µM
[9] = target: T1, Calcium/calmodulin-dependent protein kinase type IV (Homo sapiens) (UniProt Q16566); details: at 1 µM
T1 sequence (whole entry): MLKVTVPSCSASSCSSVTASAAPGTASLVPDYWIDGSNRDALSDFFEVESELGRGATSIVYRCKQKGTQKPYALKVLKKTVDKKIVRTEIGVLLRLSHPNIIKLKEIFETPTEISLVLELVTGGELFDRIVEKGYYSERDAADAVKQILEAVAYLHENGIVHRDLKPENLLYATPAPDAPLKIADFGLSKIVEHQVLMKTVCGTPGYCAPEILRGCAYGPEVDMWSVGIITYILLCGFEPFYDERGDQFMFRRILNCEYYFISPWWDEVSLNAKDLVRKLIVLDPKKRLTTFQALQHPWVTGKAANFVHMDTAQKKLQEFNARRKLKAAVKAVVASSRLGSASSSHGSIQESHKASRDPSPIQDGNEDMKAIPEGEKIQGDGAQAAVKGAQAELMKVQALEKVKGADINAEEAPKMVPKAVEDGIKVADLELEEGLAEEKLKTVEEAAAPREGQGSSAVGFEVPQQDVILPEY

[10] = target: T1, Calcium/calmodulin-dependent protein kinase type IV (Homo sapiens); details: at 10 µM
[11] = target: Death-associated protein kinase 1 (Homo sapiens) (UniProt P53355); details: at 10 µM
[12] = target: Death-associated protein kinase 2 (Homo sapiens) (UniProt Q9UIK4); details: at 1 µM
[13] = target: Death-associated protein kinase 2 (Homo sapiens) (UniProt Q9UIK4); details: at 10 µM
[14] = target: T2, Serine/threonine-protein kinase DCLK2 (Homo sapiens) (UniProt Q8N568); details: at 1 µM
T2 sequence (whole entry): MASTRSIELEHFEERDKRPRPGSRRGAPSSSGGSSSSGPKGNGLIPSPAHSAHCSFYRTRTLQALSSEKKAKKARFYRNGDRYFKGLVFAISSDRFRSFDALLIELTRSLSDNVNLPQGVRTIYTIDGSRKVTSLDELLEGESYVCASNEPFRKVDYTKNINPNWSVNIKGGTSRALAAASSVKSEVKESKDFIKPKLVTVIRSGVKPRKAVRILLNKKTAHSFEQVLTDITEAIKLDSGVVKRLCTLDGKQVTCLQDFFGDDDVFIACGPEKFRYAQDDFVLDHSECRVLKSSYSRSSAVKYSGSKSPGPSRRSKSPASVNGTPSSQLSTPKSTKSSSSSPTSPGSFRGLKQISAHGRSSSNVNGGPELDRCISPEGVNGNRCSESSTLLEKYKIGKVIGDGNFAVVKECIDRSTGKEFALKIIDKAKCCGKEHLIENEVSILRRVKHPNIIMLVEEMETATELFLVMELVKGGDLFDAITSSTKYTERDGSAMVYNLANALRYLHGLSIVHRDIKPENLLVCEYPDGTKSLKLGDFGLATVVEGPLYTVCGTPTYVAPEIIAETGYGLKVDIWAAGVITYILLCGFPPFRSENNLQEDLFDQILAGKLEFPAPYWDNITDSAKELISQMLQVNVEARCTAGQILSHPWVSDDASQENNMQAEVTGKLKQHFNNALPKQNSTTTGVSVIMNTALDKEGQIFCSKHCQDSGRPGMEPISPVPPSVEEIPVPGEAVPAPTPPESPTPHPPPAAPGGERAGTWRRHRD

[15] = target: T2, Serine/threonine-protein kinase DCLK2 (Homo sapiens); details: at 10 µM
[16] = target: T3, Discoidin domain-containing receptor 2 (Homo sapiens) (UniProt Q16832); details: at 1 µM
T3 sequence (whole entry): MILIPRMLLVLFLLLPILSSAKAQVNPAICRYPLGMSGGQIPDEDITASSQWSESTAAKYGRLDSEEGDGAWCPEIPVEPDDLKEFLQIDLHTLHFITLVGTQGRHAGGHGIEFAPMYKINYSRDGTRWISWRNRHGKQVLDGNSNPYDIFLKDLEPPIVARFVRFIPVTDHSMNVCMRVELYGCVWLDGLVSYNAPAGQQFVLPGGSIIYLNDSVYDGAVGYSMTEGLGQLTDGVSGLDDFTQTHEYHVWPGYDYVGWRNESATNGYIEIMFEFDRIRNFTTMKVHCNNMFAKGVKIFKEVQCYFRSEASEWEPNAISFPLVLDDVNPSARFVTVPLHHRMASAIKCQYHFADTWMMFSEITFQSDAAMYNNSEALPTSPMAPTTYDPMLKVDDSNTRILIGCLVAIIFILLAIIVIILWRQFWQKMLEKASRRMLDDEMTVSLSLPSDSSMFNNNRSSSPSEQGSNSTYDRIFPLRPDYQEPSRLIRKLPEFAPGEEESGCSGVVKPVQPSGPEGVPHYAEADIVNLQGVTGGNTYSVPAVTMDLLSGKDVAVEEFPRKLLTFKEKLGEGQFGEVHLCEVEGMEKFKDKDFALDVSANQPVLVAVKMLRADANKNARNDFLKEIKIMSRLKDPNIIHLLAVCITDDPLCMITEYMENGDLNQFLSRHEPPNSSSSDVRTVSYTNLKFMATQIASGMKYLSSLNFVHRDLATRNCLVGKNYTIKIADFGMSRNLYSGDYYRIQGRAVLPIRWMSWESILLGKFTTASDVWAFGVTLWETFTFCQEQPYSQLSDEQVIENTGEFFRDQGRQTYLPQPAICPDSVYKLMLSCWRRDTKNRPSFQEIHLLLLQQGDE

[17] = target: T3, Discoidin domain-containing receptor 2 (Homo sapiens); details: at 10 µM
[18] = target: T4, Myotonin-protein kinase (Homo sapiens) (UniProt Q09013); details: at 1 µM
T4 sequence (whole entry): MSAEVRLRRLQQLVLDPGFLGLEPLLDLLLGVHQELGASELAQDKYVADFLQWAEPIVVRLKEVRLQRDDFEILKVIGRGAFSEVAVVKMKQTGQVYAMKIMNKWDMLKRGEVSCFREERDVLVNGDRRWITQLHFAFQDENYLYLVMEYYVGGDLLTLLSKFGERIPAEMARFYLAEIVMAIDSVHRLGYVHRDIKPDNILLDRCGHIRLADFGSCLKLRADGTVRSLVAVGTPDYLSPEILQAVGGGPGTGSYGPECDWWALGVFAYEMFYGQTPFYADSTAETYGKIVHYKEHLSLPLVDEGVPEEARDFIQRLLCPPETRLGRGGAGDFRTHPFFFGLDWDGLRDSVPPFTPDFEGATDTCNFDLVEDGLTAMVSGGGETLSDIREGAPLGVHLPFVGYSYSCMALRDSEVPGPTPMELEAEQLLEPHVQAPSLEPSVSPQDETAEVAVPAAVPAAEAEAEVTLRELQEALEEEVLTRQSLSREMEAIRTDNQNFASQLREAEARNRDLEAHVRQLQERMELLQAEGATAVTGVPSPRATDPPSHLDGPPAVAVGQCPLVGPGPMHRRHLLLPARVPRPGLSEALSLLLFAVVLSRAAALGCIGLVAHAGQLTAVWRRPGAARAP

[19] = target: T4, Myotonin-protein kinase (Homo sapiens); details: at 10 µM
[20] = target: T5, Serine/threonine-protein kinase 17A (Homo sapiens) (UniProt Q9UEE5); details: at 1 µM
T5 sequence (whole entry): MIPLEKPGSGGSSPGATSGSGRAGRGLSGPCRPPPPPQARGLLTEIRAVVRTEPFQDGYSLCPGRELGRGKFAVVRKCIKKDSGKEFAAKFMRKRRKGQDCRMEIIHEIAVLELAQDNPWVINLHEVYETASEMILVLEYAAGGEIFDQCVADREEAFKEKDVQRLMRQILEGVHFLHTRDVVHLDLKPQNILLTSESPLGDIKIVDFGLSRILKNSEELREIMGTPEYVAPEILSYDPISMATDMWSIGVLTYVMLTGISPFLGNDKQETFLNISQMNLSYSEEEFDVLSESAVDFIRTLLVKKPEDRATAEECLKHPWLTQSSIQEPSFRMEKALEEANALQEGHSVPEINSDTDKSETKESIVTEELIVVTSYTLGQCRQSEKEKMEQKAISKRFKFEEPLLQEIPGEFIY

Death-associated protein kinase 1 (Homo sapiens), sequence (P53355 whole entry, looked up): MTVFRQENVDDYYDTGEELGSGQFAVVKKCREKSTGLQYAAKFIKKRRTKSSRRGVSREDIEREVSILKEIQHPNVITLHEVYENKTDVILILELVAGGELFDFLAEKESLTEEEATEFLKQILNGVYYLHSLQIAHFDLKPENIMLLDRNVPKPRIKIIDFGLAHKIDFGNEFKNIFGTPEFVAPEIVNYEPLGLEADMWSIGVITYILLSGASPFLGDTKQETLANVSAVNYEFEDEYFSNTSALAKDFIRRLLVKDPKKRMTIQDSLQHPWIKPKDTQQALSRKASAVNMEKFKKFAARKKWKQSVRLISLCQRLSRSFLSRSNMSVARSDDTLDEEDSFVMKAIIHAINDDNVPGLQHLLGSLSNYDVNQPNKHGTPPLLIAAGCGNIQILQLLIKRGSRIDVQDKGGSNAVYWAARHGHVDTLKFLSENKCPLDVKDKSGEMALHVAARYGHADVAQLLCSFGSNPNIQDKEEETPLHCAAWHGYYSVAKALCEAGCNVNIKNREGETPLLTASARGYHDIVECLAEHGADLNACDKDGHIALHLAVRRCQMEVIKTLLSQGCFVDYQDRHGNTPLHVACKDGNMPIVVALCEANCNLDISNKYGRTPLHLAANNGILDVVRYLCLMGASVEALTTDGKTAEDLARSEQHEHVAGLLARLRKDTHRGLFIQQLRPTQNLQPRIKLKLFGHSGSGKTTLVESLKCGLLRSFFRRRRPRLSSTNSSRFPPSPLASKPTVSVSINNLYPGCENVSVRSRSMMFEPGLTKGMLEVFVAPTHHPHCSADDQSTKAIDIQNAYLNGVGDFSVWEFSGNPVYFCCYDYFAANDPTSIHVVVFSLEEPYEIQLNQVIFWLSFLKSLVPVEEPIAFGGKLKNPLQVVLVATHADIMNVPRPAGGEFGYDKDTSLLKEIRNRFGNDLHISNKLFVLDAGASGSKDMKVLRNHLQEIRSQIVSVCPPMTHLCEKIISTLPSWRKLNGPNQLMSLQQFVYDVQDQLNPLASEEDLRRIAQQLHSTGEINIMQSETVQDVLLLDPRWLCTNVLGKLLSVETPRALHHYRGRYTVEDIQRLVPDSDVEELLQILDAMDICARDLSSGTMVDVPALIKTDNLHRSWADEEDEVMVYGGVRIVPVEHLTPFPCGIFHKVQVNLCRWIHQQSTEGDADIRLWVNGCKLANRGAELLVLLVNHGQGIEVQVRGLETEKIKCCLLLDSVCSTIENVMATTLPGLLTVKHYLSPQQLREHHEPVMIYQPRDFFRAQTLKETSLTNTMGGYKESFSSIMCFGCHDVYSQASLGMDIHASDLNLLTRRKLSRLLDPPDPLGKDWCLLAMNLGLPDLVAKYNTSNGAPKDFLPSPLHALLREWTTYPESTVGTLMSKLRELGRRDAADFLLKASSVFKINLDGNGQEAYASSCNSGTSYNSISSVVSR
Calcium/calmodulin-dependent protein kinase type 1 (Homo sapiens), sequence (Q14012 whole entry, looked up): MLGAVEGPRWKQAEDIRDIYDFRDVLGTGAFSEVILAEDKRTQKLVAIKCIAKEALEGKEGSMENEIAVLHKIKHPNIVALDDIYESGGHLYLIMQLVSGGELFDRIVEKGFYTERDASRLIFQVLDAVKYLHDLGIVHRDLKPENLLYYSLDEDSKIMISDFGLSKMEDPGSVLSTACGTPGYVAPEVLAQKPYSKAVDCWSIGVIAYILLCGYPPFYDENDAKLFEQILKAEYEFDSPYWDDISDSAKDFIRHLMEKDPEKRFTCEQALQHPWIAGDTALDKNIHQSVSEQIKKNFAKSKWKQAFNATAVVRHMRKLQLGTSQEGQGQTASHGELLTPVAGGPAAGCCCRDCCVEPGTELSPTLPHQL
Calcium/calmodulin-dependent protein kinase type II subunit gamma (Homo sapiens), sequence (Q13555 whole entry): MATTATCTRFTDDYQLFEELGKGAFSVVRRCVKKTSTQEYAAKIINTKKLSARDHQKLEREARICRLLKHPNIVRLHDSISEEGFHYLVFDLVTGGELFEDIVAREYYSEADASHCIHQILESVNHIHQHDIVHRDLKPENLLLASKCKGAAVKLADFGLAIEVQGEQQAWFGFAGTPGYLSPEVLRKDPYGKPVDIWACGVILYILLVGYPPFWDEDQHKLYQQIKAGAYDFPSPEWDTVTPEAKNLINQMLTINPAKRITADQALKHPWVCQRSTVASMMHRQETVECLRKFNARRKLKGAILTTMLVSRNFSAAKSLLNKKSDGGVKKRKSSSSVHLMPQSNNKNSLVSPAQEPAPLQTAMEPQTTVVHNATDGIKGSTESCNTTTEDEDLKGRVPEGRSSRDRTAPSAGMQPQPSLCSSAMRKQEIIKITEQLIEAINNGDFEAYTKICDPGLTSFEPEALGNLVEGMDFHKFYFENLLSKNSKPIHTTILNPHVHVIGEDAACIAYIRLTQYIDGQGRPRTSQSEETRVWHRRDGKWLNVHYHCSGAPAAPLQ
Calcium/calmodulin-dependent protein kinase type II subunit delta (Homo sapiens), sequence (Q13557 whole entry): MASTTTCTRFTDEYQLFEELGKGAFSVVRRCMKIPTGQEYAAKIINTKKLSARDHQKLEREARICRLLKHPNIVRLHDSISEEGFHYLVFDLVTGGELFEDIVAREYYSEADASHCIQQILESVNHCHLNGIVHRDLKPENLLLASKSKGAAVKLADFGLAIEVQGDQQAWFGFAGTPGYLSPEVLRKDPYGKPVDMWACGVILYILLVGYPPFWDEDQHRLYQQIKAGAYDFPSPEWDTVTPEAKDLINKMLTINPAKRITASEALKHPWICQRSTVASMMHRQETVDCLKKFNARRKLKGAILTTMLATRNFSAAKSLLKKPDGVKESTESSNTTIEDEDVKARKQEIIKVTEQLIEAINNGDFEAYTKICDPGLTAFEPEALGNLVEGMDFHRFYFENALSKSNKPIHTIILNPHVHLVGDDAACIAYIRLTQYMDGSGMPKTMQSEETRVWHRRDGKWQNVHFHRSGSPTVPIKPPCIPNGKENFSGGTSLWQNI
Calcium/calmodulin-dependent protein kinase type II subunit beta (Homo sapiens), sequence (Q13554 whole entry): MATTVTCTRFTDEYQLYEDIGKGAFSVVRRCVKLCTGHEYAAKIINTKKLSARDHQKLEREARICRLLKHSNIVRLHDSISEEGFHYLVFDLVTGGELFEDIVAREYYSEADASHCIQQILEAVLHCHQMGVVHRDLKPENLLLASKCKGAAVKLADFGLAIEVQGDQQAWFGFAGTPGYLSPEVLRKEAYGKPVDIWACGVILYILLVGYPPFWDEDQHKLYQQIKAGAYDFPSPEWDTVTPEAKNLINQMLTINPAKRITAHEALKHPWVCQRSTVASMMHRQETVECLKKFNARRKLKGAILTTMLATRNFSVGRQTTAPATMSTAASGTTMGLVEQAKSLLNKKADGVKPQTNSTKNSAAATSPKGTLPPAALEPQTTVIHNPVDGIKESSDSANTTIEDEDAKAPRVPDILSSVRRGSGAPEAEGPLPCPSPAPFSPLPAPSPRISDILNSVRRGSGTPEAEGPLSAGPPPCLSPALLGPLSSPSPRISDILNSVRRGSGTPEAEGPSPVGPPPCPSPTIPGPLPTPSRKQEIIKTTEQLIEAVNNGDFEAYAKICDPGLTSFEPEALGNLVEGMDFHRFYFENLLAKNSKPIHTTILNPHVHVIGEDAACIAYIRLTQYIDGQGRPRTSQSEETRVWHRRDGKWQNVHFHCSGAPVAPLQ
Death-associated protein kinase 2 (Homo sapiens), sequence (Q9UIK4 whole entry, looked up): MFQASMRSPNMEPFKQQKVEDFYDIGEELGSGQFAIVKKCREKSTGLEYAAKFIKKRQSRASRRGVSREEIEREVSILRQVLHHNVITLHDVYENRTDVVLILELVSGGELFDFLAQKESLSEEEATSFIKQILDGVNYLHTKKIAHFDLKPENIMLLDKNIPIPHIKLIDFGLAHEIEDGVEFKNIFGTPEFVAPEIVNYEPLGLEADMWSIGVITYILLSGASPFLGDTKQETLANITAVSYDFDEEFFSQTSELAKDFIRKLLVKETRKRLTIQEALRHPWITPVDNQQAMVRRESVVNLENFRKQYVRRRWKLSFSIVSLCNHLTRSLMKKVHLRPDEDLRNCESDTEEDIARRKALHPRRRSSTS

SMILES | residual activity [1] | residual activity [2] | residual activity [3] | residual activity [4] | residual activity [5] | residual activity [6] | residual activity [7] | residual activity [8] | residual activity [9] | residual activity [10] | residual activity [11] | residual activity [12] | residual activity [13] | residual activity [14] | residual activity [15] | residual activity [16] | residual activity [17] | residual activity [18] | residual activity [19] | residual activity [20]
Oc1ccc(-c2nc(-c3ccc(F)cc3)c(-c3ccncc3)[nH]2)cc1 | 111% | 100% | 92% | 52% | 110% | 89% | 98% | 76% | 115% | 99% | 76% | 110% | 97% | 113% | 76% | 69% | 20% | 112% | 88% | –
Oc1n[nH]c2nnc(-c3c(-c4ccccc4)nn4ccccc34)cc12 | 92% | 79% | 91% | 80% | 90% | 78% | 87% | 82% | 105% | 96% | 39% | 62% | 43% | 85% | 92% | 92% | 95% | 69% | 83% | 78%
Nc1n[nH]c2nnc(-c3c(-c4ccccc4)nn4ccccc34)cc12 | 101% | 79% | 93% | 80% | 103% | 92% | 94% | 93% | 95% | 64% | 88% | 95% | 99% | 128% | 75% | 94% | 74% | 92% | 75% | 83%
O=C1Nc2ccccc2/C1=C1/Nc2ccccc2/C1=N\OCCC(O)CO (centres undefined) | 64% | 15% | 27% | 4% | 6% | 0% | 6% | 1% | 15% | 9% | 43% | 49% | 12% | 99% | 35% | 76% | 46% | 115% | 69% | 5%
CCN(CC)CCCCN1c2ccccc2Oc2ccc(Cl)cc21 | 107% | 89% | 106% | 93% | 111% | 97% | 112% | 112% | 126% | 118% | 99% | 111% | 109% | 96% | 104% | 115% | 90% | 120% | 136% | 124%
NC(=O)c1ccc2[nH]c(-c3ccc(Oc4ccc(Cl)cc4)cc3)nc2c1 | 94% | 92% | 87% | 43% | 92% | 58% | 91% | 61% | 108% | 108% | 98% | 101% | 102% | 111% | 182% | 98% | 102% | 107% | 83% | 58%
CC[n+]1c(/C=C/N(C)c2ccccc2)n(-c2ccccc2)c2ccc(-c3nc4ccccc4s3)cc21 | 107% | 26% | 93% | 38% | 113% | 99% | 109% | 78% | 124% | 95% | 51% | 100% | 99% | 110% | 102% | 116% | 88% | 120% | 121% | 119%
CCC(=O)Nc1ccc2ncnc(Nc3cccc(Br)c3)c2c1 | 96% | 98% | 90% | 80% | 100% | 74% | 109% | 79% | 123% | 73% | 93% | 98% | 107% | 79% | 100% | 92% | 82% | 112% | 118% | 95%
COc1ccc(S(=O)(=O)N(CCO)c2ccccc2CN(C)C/C=C/c2ccc(Cl)cc2)cc1 | 92% | 38% | 96% | 20% | 107% | 67% | 101% | 47% | 106% | 92% | 65% | 100% | 87% | 91% | 107% | 97% | 97% | 99% | 89% | 95%
Nc1ccc2ncnc(NCCc3ccc(Oc4ccccc4)cc3)c2c1 | 107% | 87% | 72% | 43% | 24% | 11% | 31% | 14% | 108% | 106% | 75% | 105% | 100% | 110% | 87% | 91% | 90% | 98% | 86% | 62%
N#C/C(=C(\N)Sc1ccc(N)cc1)c1ccccc1C(F)(F)F | 83% | 95% | 79% | 86% | 90% | 86% | 62% | 47% | 107% | 83% | 78% | 98% | 103% | 102% | 99% | 91% | 108% | 95% | 85% | 96%
